Many of the other results were omitted from the sample, so hits are more common in it than they were.
TTR transcr act: increases transthyretin transcription. AID 1117267. hit rate 1.3% among 92,000. activation, % at 16.7 µM. SH-SY5Y TTR promoter Gaussia luciferase, luminescence; 100% = recombinant luciferase protein wells;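 active = activation above the mean of all tested compounds plus 3 SD, cut at about 9.5% in these data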;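 note: cells exposed to compounds for one day before reading; 0% = median of all test compound wells on the plate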
TTR inh HuH7: HuH7 TTR transcription inhibition, counter-screen | inhibition, % at 16.7 µM | shares compounds with TTR transcr act | hit rate 4% among 1,100 | HuH7 TTR promoter-Gaussia luciferase reporter, luminescence;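 active = average inhibition above the solvent-only control wells' mean plus 3 SD, cut at about 15% in these data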;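 note: 0% = cells with DMSO only and 100% = cells with inhibitor control FD; inhibitors lower well luminescence so higher value means more inhibition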
TTR act confirm: confirmation of human transthyretin transcription activators. 1,100 tested, under 10 active. shares compounds with TTR transcr act. SHSY5Y TTR promoter Gaussia luciferase, luminescence; 100% = purified Lucia enzyme wells, no cells. AID 1117280. activation, % at 16.7 µM;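 active = mean activation above a set limit taken from the earlier primary screen, cut at about 11% in these data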;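 note: 0% = DMSO-treated cells and 100% = recombinant Lucia luciferase without cells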
An asterisk follows results filed as active.

SMILES | TTR transcr act | others
O=C(COC(=O)CCSc1ccccc1Cl)Nc1ccc(F)cc1F | 10.0* | TTR inh HuH7=-6;TTR act confirm=3
CN1CC[C@@H]2C(=O)N3CCc4ccc(-c5ccc6c(c5)OCO6)cc4[C@@H]3C[C@@H]21 | 1
CCOC(=O)C1=CCN(S(=O)(=O)c2ccccc2Br)C1c1ccccc1 (centres undefined) | 0
O=C(Nc1nnc([C@@H]2C[C@H](O)[C@@H](CO)O2)s1)Nc1cccc2c1CCCC2 | 5
CCCn1c(N)c(N(CCOC)C(=O)c2cccc(F)c2)c(=O)[nH]c1=O | -1
CCCCCCCCN1C(=O)[C@@H](CC(=O)NCCCOCCCC)C[C@@]2(C(=O)OC)C1=C[C@H](C(C)C)O[C@@H]2C1CC1 | 0
C[C@H]1[C@H](N)CC[C@@]23CCCN2C(=O)CCC[C@@H]13 | 0
Cc1ccc2cccc(S(=O)(=O)Nc3ccc4c(c3)OCO4)c2n1 | 14* | TTR inh HuH7=-19;TTR act confirm=2
COc1ccc(-c2n[nH]c(=S)n2Cc2ccccc2)cc1OC | 2
Cc1c2ccccc2nc2ccccc12 | -2
COc1ccccc1Nc1nnc(SCC(=O)Nc2cc(C)on2)s1 | 10
O=S(=O)(Nc1nnc(C2CC2)s1)c1ccccc1 | -1
COC(=O)C1CN(Cc2ccccc2)CCS(=O)(=O)N1Cc1cn(Cc2cccc(Cl)c2)nn1 (centres undefined) | -1
COCC(=O)Nc1nnc(-c2cccs2)s1 | 1
CC(C)C[C@H]1CN=C(Nc2ccccc2)N1CC(C)C | -1
CCc1nnc(NC(=O)c2cccc(S(=O)(=O)N3CCc4ccccc43)c2)s1 | 15* | TTR inh HuH7=13;TTR act confirm=-1
COC(=O)C1CN(CCO)CCS(=O)(=O)N1Cc1cccc(Cl)c1 (centres undefined) | 0
c1ccc2cc(Cn3ccc4ccc(-c5ccc6cc[nH]c6c5)cc43)ccc2c1 | 0
CN(CC(=O)Nc1ccc(Cl)c(Cl)c1)C(=O)C1CCC1 | 0
O=C(COCc1nc2ccccc2c(=O)[nH]1)NCC1CCCCC1 | 13* | TTR inh HuH7=-15;TTR act confirm=0
O=C(COC(=O)c1ccccc1O)NNC(=O)c1ccc(Br)cc1 | 9.9* | TTR inh HuH7=-5;TTR act confirm=2
Cn1cc(CCNC(=O)CC2C(=O)NCCN2Cc2cccc(Oc3ccccc3)c2)cn1 (centres undefined) | 1
O=S(=O)(N[C@@H]1CCCC[C@@H]1N1CCOCC1)c1ccc(Cl)cc1 | -1
CC1(c2cccc(Br)c2)NC(=O)N(CC(=O)Nc2ccc(N3CCCCC3)cc2)C1=O (centres undefined) | 0
Cc1cc(C)cc(N2C(=O)C3CCCN3C2=S)c1 (centres undefined) | 0
SMILES | TTR transcr act | others
CC(OP(=O)(O)C(NC(=O)[C@H](Cc1ccc(O)cc1)NC(=O)OC(C)(C)C)C(C)C)C(=O)O (some centres undefined) | 1
COc1cccc(C(=O)NCc2cccnc2)c1 | -2
C=Cn1ccnc1CC(O)c1ccc(OC)cc1 (centres undefined) | -1
C=CCNC(=O)N1CCC(CO)(Cc2ccc(Cl)cc2)CC1 | -1
O=C(NCc1cccnc1)O[C@H]1CC[C@@]23CCCN2C(=O)CCC[C@H]3C1 | 1
CCC(C)CCN1C(N(C)C)=NC[C@@H]1Cc1ccccc1 (some centres undefined) | 1
COc1ccccc1NC(=O)Cc1csc(NC(=O)c2ccccc2)n1 | -1
O=C(CCC1CCCC1)N=C1SC2CS(=O)(=O)CC2N1c1ccccc1F (centres undefined) | 13* | TTR inh HuH7=-2;TTR act confirm=-1
O=C(c1ccc(COc2ccccc2Cl)o1)N1CCCC1 | 10* | TTR inh HuH7=-11;TTR act confirm=0
COc1ccccc1N(CC(=O)NCC1CCCO1)C(=O)CNS(=O)(=O)c1ccc(Cl)cc1 (centres undefined) | 2
CCC(=O)c1ccc(OCC(=O)N(C)CC(=O)Nc2cccc(F)c2)cc1 | 10.0* | TTR inh HuH7=-14;TTR act confirm=0
Cc1cccc(C(=O)NNC(=O)c2ccccc2-n2cccc2)c1 | -1
COP1(=O)CCOCC[C@H](CC(C)C)NC(=O)[C@H](CC(C)C)N1 (some centres undefined) | -1
COC(=O)Cn1c2ccccc2c(=O)n1C(C)C | 0
CCOC(=O)c1ccc(NC(=O)c2cccc(C)c2[N+](=O)[O-])cc1 | 1
O=C1C2C3C=CC(CC3)C2C(=O)N1c1ccc(Br)cc1 (centres undefined) | 1
Cc1ccnc(SCc2cc(=O)c(OC(=O)c3ccc(C#N)cc3)co2)n1 | -1
COc1ccc(OC)c(-c2nn(-c3ccccc3)cc2C(=O)NCC(c2cccs2)N2CCOCC2)c1 (centres undefined) | -2
CCOC(=O)C1=C(CSc2nc(-c3ccncc3)ccc2C#N)OC(N)=C(C#N)C1c1ccc(OC)cc1 (centres undefined) | 2
COC(=O)c1cc(NC(=O)c2cc(-c3ccc(C(F)(F)F)cc3)oc2C(F)(F)F)ccc1N1CCOCC1 | -1
COC(=O)C[C@@H]1CC[C@H](NC(=O)c2cnccn2)[C@@H](CO)O1 | -1
CCC(C)CCN1C(N(C)C)=NC[C@@H]1CC(C)C (some centres undefined) | 12* | TTR inh HuH7=-3;TTR act confirm=-1
CSc1ncnc2c1ncn2CCCNCCc1ccccn1 | 0
O=C(CSc1nc2ccc(Nc3nc(N4CCOCC4)nc(N4CCOCC4)n3)cc2s1)Nc1ccccc1 | -2
COC(=O)[C@]12C[C@H](CC(=O)NCc3cccs3)C(=O)N(Cc3cccc4ccccc34)C1=C[C@H](C1CCCC1)O[C@@H]2C | 0
SMILES | TTR transcr act | others
CCCCC(c1nnnn1C1CCCC1)N1CCN(C2CCCC2)CC1 (centres undefined) | 17* | TTR inh HuH7=-15;TTR act confirm=0
O=C(c1cc(-c2ccccc2)nn1CC1CC(c2cccnc2)=NO1)N1CCOCC1 (centres undefined) | 2
Cc1ccccc1NC(=O)C12CC3CCC1(C)C3(C)CO2 (centres undefined) | 14* | TTR inh HuH7=-15;TTR act confirm=0
COC(=O)Cn1c(=O)c(C)nc2ccccc21 | 0
C=CC[C@@H](CC(=O)OC(C)(C)C)C(=O)OC[C@@H]1CCCN1C(=O)[C@H](CC=C)CC(=O)NCCO | 0
CCOC(=O)[C@]12CCCC=C1N(CCCOC)C(=O)[C@@H]2CC(=O)NCc1cccs1 | 2
NC1=NC(=O)C(CC(=O)NCc2ccccc2)S1 (centres undefined) | 6
C=C(c1ccccc1Cl)[n+]1ccccc1 | -1
Cc1ncoc1C(=O)Nc1nccs1 | 10.0* | TTR inh HuH7=-9;TTR act confirm=1
COc1ncnc2c1ncn2CCCN(C)Cc1ccco1 | -1
COC(=O)[C@]12C[C@H](CC(=O)N3CCCC3)C(=O)N(Cc3cccc4ccccc34)C1=C[C@H](C(C)(C)C)O[C@@H]2C | -2
Cc1c(OCC(=O)C(C)(C)C)ccc2c3c(c(=O)oc12)CCCC3 | -2
CCc1ccc(/C=C/C(=O)NC2=NCCS2)cc1 | -1
CC(C)(C)NC(=O)C1CC(=O)N(CCc2ccc(F)cc2)C1 (centres undefined) | 6
CCOC(=O)CSc1nc(-c2ccncc2)ccc1C#N | 24* | TTR inh HuH7=-1;TTR act confirm=-1
CC(=O)c1ccc(NC(=O)NNS(=O)(=O)c2ccc(F)cc2)cc1 | -1
CCc1cccc(NS(=O)(=O)c2ccc3c(c2)NC(=O)CC(=O)N3)c1 | 0
O=C(CCN1CCOCC1)c1ccc(N2CCCCC2)cc1 | 10.0* | TTR inh HuH7=-9;TTR act confirm=0
COc1cccc(C(=O)NCCC2=CCCCC2)c1OC | 1
O=C(Nc1nccs1)c1ccc2c(c1)OCO2 | 0
COc1cccc(-c2csc(NC(=O)C3CC3)n2)c1 | 11* | TTR inh HuH7=33*;TTR act confirm=-1

Assay outcomes deposited in PubChem BioAssay by The Scripps Research Institute Molecular Screening Center.
